In PubChem BioAssay (NCATS):
Records with an inconclusive call do not appear. A call without a number means that no potency is given here. Activity calls are given as the source filed them. Unless noted, the call rests on the fitted dose curve; in most records, active means well fitted curve in the direction sought with a large enough effect; inconclusive means small, poorly fitted or top-dose-only effect, or another doubt; inactive means no such curve, though single readings can be large; an effect the other way counts as inactive or inconclusive.

Assays:
[1] = biological target: Beta-2 adrenergic receptor (Homo sapiens) (UniProt P07550); assay: qHTS validation assay of beta-arrestin-biased ligands of beta2-adrenergic receptor (AID 485366); conditions: cell-based beta-arrestin recruitment to ADRB2, qHTS; series mostly up to 46.1 µM
Chain of Beta-2 adrenergic receptor (Homo sapiens) (P07550 whole entry, looked up): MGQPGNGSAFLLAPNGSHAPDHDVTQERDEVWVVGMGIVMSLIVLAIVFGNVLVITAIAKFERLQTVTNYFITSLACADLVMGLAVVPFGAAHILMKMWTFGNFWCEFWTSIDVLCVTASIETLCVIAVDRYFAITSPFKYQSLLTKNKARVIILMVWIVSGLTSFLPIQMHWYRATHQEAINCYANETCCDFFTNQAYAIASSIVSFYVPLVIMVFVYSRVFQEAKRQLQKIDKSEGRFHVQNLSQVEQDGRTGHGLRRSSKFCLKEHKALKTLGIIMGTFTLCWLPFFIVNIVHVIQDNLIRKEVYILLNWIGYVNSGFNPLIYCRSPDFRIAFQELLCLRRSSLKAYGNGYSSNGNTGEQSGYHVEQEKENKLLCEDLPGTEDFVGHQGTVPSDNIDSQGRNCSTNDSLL
How it was run: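 Values derive from curve-fitted %Activity of a luminescent beta-arrestin recruitment reporter; compounds tested up to 46 microM on Tango cells for 18 hr at 37 degrees C, 5% CO2.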

[2] = Quantitative high throughput screen for delayed death inhibitors of the malarial parasite plastid, 48 hour incubation (AID 488752); conditions: Plasmodium falciparum growth; series mostly up to 28.7 µM; further: nearly all actives have a fitted effect of over 65% in size
How it was run: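 Erythrocytes infected with P. falciparum carrying an integrated firefly luciferase reporter (2% hematocrit, 0.1% parasitemia final) were exposed to compounds in RPMI 1640/0.5% Albumax for 48 h at 37 C, 5% CO2. Growth inhibition was scored as reduced luminescence.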

[3] = biological target: Thioredoxin reductase 1, cytoplasmic (Rattus norvegicus) (UniProt O89049); assay: qHTS Assay for Substrates of Mammalian Selenoprotein Thioredoxin Reductase 1 (TrxR1) (AID 488772); conditions: purified TrxR1, NADPH consumption substrate assay; series mostly up to 57.1 µM;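 further: NADPH fluorescence in the first read after selenite addition and not the 8 min delta; a drop in NADPH fluorescence below the no-compound background marks a TrxR1 substrate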
Chain of Thioredoxin reductase 1, cytoplasmic (Rattus norvegicus) (O89049 whole entry, looked up): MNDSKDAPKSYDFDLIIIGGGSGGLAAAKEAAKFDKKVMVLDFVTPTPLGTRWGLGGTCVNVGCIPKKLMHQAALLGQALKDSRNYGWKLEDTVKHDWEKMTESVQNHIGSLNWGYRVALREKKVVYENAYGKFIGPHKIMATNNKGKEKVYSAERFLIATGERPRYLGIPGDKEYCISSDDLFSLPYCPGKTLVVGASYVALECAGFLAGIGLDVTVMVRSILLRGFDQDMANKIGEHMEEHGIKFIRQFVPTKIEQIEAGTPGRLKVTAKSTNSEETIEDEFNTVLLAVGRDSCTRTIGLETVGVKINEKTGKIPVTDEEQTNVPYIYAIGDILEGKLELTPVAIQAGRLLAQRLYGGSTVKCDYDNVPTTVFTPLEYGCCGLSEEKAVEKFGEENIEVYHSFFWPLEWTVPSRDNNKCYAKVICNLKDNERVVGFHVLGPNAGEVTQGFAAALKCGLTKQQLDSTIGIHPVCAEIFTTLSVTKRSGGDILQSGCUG
How it was run: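 Quantitative HTS in Tris-HCl buffer at pH 7.5 with EDTA and Tween-20, using rat TrxR1, 400 uM NADPH and 400 uM selenite (final). A fall in initial NADPH fluorescence relative to background marked substrate behaviour.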

[4] = biological target: Thioredoxin reductase 1, cytoplasmic (Rattus norvegicus) (UniProt O89049); assay: qHTS Assay for Inhibitors of Mammalian Selenoprotein Thioredoxin Reductase 1 (TrxR1) (AID 488773); conditions: purified TrxR1 enzyme activity; Potency: inhibition; series mostly up to 57.1 µM; further: nearly all actives have a fitted effect of over 40% in size; further: potency means the concentration at half of the fitted maximal effect
How it was run: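 Steps: enzyme (90 nM) plus NADPH (400 uM final), 5 min at ~22 deg C; compound added, 15 min; selenite (400 uM final) added; fluorescence followed for 8 min. Concentration-response curves derived from the normalized delta values.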

[5] = biological target: Flap endonuclease 1 (Homo sapiens) (UniProt P39748); assay: qHTS Validation Assay for the Inhibitors of Human Flap endonuclease 1 (FEN1) (AID 488816); conditions: FEN1 nuclease activity, fluorogenic DNA substrate; series mostly up to 57.1 µM
Chain of Flap endonuclease 1 (Homo sapiens) (P39748 whole entry, looked up): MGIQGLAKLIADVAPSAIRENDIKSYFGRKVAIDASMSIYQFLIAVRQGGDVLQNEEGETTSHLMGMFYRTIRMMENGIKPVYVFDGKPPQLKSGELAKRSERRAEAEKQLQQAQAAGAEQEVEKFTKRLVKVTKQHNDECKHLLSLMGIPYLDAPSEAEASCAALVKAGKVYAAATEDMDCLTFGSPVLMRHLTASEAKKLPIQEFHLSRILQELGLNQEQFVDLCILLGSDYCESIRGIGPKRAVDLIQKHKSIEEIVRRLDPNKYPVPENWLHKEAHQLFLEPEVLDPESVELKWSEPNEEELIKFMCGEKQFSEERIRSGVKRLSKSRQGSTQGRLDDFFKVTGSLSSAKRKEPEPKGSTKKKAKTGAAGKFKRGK
How it was run: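 FEN1, dispensed as a 10 nM reagent, was preincubated with pin-transferred compounds for 15 min at room temperature before substrate was added (50 nM final). Plates were read at 0 and 15 min, and a four-parameter Hill equation was fitted to the concentration-response data.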

[6] = biological target: M-phase phosphoprotein 8 (Homo sapiens) (UniProt Q99549); assay: qHTS Validation Assay for Inhibitors for MPP8 Chromodomain Interactions with Methylated Histone Tails (AID 488949); conditions: AlphaScreen MPP8 binding to H3K9me3 peptide; series mostly up to 57.1 µM; further: nearly all actives have a fitted effect of over 55% in size; further: potency means the concentration at half of the fitted maximal effect
Chain of M-phase phosphoprotein 8 (Homo sapiens) (Q99549 whole entry, looked up): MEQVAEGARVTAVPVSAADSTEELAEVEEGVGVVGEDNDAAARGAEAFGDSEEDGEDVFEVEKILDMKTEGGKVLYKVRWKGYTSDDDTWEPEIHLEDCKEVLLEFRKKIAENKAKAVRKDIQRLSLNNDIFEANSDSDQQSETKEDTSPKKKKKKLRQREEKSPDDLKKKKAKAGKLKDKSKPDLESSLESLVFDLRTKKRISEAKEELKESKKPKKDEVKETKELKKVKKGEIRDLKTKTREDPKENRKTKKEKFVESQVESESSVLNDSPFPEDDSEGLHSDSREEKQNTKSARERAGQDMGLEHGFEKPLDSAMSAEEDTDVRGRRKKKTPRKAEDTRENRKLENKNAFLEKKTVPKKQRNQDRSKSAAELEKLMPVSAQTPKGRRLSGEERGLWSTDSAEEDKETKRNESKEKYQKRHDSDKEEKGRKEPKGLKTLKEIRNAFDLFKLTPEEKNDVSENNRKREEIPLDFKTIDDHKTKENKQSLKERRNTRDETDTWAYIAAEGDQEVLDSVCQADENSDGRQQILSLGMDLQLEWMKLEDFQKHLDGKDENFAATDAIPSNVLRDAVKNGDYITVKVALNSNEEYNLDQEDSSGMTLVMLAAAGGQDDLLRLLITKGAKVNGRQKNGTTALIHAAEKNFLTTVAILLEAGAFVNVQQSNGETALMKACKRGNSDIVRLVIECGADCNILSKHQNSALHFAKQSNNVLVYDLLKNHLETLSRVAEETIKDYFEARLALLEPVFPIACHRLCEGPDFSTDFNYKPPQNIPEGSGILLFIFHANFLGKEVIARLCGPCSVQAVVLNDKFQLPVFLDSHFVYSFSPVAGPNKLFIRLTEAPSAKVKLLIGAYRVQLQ
How it was run: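 AlphaScreen proximity signal from streptavidin donor and Ni-chelate acceptor beads (10 ug/mL each) reported binding of MPP8 to trimethyl-K9 H3(1-18) peptide, both at 50 nM. The complex formed 30 min before a 30 min compound exposure at room temperature, in PBS pH 7.4.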

[7] = biological target: Chromobox protein homolog 1 (Homo sapiens) (UniProt P83916); assay: qHTS Validation Assay for Inhibitors of HP1-beta Chromodomain Interactions with Methylated Histone Tails (AID 488953); conditions: HP1-beta chromodomain / methylated histone peptide binding assay; series mostly up to 114 µM; further: nearly all actives have a fitted effect of over 50% in size; further: potency means the concentration at half of the fitted maximal effect
Chain of Chromobox protein homolog 1 (Homo sapiens) (P83916 whole entry, looked up): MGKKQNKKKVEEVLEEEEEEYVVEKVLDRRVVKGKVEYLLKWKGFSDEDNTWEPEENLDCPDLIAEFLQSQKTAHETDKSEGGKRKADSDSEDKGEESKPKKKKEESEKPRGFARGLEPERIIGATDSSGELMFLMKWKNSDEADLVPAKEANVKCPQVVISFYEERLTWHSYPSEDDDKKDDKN
How it was run: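 HP1-beta (50 nM) was preincubated 30 min at room temperature with biotinylated H3(1-18)K9me3 peptide (50 nM) in PBS pH 7.4, 0.01% Tween-20, then with compounds 30 min. AlphaScreen signal was read after streptavidin donor/nickel chelate acceptor beads (10 ug/mL final).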

[8] = biological target: Methanococcus maripaludis chaperonin (MmCpn) (UniProt Q6LX38); assay: High-Throughput Screening for Modulators of Cytosolic Chaperonin Activity: MmCpn Primary Screen (AID 488978); conditions: Purified MmCpn ATPase activity, ADP HTRF detection, 10 min; series mostly up to 76.9 µM;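 further: 50 nM MmCpn enzyme hydrolysing 30 µM ATP at 37 °C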
Chain of Methanococcus maripaludis chaperonin (MmCpn) (Q6LX38 1-543): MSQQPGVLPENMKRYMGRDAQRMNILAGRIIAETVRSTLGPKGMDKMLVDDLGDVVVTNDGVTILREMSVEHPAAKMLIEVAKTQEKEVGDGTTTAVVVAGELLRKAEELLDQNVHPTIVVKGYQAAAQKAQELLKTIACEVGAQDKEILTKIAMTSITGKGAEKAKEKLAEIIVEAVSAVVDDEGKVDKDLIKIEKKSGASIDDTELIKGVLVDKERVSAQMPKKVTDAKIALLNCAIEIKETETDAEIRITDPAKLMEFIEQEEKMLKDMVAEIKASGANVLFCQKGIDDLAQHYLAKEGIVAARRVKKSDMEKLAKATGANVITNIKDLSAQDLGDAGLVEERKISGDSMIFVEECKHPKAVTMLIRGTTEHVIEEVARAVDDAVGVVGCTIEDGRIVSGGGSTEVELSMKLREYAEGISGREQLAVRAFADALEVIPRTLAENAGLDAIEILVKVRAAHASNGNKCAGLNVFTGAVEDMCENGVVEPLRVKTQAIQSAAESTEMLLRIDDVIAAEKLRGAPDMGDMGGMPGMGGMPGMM
How it was run: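 ATPase activity of 50 nM MmCpn was assayed with 30 uM ATP, 10 minutes at 37C, after a 5 min compound preincubation at room temperature. ADP production was read as HTRF emission at 590 and 665 nm.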

[9] = biological target: Transient receptor potential cation channel subfamily V member 1 (Homo sapiens) (UniProt Q8NER1); assay: HTS Assay for Compounds that Act as Enhancers of the Vanilloid Receptor 1 (AID 488979); conditions: TRPV1-expressing cells, enhancer of channel activity; series mostly up to 41.7 µM
Chain of Transient receptor potential cation channel subfamily V member 1 (Homo sapiens) (Q8NER1 whole entry, looked up): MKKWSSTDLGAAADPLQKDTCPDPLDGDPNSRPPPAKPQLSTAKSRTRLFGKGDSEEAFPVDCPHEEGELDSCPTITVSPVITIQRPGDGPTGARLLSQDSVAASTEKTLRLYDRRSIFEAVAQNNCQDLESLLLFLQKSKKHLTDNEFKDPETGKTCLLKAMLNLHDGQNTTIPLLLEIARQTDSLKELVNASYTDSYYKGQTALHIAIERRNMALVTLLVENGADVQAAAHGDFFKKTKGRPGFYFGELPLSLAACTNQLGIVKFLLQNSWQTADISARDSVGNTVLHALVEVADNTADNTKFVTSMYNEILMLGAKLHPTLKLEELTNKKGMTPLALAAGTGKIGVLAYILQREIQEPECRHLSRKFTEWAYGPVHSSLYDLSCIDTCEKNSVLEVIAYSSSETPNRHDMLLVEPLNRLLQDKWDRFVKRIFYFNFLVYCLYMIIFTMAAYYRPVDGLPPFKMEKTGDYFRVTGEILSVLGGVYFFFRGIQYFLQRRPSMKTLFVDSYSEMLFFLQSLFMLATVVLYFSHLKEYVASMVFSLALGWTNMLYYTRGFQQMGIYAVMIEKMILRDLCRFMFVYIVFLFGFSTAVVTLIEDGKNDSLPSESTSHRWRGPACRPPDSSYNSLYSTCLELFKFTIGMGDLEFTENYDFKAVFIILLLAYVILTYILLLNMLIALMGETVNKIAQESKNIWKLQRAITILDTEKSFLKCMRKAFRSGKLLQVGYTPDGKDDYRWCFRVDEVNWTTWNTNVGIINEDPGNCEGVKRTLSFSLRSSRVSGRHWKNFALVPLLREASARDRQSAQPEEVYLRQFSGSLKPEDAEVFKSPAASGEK
How it was run: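 TRPV1-expressing cells loaded with Fluo-8 calcium dye; compounds added and calcium influx read kinetically for 3 min (agonist phase), then capsaicin at EC20 added and read 2 min more for enhancement. Fluorescence ex 480/em 520 nm.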

[10] = biological target: Thyrotropin receptor (Homo sapiens) (UniProt P16473); assay: qHTS Assay for Antagonists of the Thyroid Stimulating Hormone Receptor (AID 488980); conditions: TSHR-expressing cells, cAMP antagonist read-out; series mostly up to 57.5 µM
How it was run: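 Inhibition of cAMP raised by EC80 TSH (4 nM final) was read by HTRF, with lysate cAMP competing against cAMP-d2 for cryptate antibody after 30 min at room temperature. The cells were transfected HEK293 held in phosphodiesterase inhibitor RO 20-1724 at 70 uM.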

[11] = biological target: D(1A) dopamine receptor (Homo sapiens) (UniProt P21728); assay: HTS Assay for Allosteric Agonists of the Human D1 Dopamine Receptor: Primary Screen for Agonists (AID 488981); conditions: Inducible HEK293 T-REx D1 cells, calcium-flux fluorescence, 180 s kinetic; series mostly up to 41.8 µM
How it was run: (§1)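 Tetracycline-induced HEK293 T-REx cells force-coupled to calcium signalling were incubated overnight at 30 C and dye-loaded at room temperature. Calcium flux over 180 s after compound addition flagged agonists; a further 180 s read after EC20 dopamine flagged potentiators.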

[12] = biological target: D(1A) dopamine receptor (Homo sapiens) (UniProt P21728); assay: HTS Assay for Allosteric Agonists of the Human D1 Dopamine Receptor: Primary Screen for Potentiators (AID 488982); conditions: HEK293 T-REx D1 inducible cells, calcium flux, kinetic fluorescence; series mostly up to 8.37 µM; further: potency means the concentration at half of the fitted maximal effect
How it was run: as §1

[13] = biological target: D(1A) dopamine receptor (Homo sapiens) (UniProt P21728); assay: HTS Assay for Allosteric Agonists of the Human D1 Dopamine Receptor: Primary Screen for Antagonists (AID 488983); conditions: D1 receptor cell assay, antagonist mode, qHTS titration; series mostly up to 41.8 µM;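 further: calcium flux response to an EC80 dopamine challenge measured with no-wash dye; nearly all actives have a fitted effect of over 65% in size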
How it was run: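 Tetracycline-induced HEK293 T-REx cells expressing force-coupled D1 were plated overnight at 30 C, dye-loaded for calcium, and read kinetically. Compounds were pinned in, then an EC80 dopamine challenge followed after 180 s to reveal antagonism.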

[14] = Validation screen for small molecules that induce genotoxicity in human embryonic kidney (HEK293T) cells expressing luciferase-tagged ELG1 (AID 493106); conditions: luminescence; series mostly up to 46.1 µM
How it was run: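 HEK293T cells expressing luciferase-tagged ELG1 were exposed to compound or DMSO vehicle for 16 hr at 37 °C, 5% CO2. Genotoxic stress raises ELG1 levels, so increased luciferase signal after ONE-Glo addition and 30 min at room temperature marks hits.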

[15] = biological target: Thyrotropin-releasing hormone receptor (Homo sapiens) (UniProt P34981); assay: qHTS for Small Molecule Agonists and Allosteric Enhancers of Human TRH Receptor: Validation Screen for Agonists (AID 493127;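 active means calcium activation more than 3 SD above the typical response in the agonist read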;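 further: intracellular calcium rise by fluo-8 fluorescence before TRH EC20 addition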); conditions: TRH receptor agonist cell assay; at 2 µM; stronger effect = higher value
Chain of Thyrotropin-releasing hormone receptor (Homo sapiens) (P34981 whole entry, looked up): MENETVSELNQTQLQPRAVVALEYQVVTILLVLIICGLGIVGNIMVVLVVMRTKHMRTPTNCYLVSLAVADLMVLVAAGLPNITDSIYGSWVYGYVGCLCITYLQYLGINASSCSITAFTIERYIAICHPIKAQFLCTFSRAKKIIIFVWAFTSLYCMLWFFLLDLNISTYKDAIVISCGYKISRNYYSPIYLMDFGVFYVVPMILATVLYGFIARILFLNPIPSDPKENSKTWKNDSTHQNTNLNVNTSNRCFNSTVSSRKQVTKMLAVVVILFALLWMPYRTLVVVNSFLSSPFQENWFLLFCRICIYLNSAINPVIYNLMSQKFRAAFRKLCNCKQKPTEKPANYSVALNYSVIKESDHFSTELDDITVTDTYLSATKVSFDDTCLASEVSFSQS
How it was run: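 TRHR-expressing cells were plated overnight in serum-containing medium, then loaded with fluo-8 calcium dye at room temperature for 30 min–1.5 h. After a 10 s baseline, compound was pin-transferred and calcium fluorescence (ex 480/em 530) read kinetically for agonist response.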

[16] = qHTS for Inhibitors of Cell Surface uPA Generation: Validation Assay (AID 493164); conditions: mouse cells, plasminogen activation; series mostly up to 38.3 µM;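 further: RAW 264.7 macrophage cells exposed to compound for 18 h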
How it was run: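 RAW 264.7, 4000 cells/well, o/n plating; cpd 7-pt 1:5 dilution 2.45 nM–38.3 uM final; 18 h, 37 C/5% CO2; ATP-Lite, 5 s luminescence exposure.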

[17] = biological target: ATP-dependent 6-phosphofructokinase (Trypanosoma brucei brucei) (UniProt O15648); assay: qHTS Validation Assay to Find Inhibitors of T. brucei phosphofructokinase (AID 485368); conditions: T. brucei PFK enzyme assay, qHTS 7-point titration; series mostly up to 57.5 µM
Chain of ATP-dependent 6-phosphofructokinase (Trypanosoma brucei brucei) (O15648 whole entry, looked up): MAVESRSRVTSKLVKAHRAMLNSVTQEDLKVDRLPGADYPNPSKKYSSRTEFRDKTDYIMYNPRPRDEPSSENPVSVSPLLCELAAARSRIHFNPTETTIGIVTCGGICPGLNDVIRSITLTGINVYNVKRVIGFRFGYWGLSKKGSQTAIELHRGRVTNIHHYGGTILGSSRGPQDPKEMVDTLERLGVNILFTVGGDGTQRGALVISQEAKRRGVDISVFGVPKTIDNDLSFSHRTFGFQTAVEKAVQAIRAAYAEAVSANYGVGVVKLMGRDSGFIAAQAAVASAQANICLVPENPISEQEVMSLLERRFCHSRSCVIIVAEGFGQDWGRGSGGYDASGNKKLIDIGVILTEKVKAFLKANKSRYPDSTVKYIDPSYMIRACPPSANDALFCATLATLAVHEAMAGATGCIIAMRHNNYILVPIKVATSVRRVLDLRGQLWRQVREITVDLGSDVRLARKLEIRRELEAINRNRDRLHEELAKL
How it was run: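 Enzyme reaction in triethanolamine buffer pH 8.0 with 5 mM MgCl2, 0.01% Tween20 and 0.1% BSA; PFK 1.25 nM, F6P 0.5 mM, ATP 0.1 mM, 45 min RT. ADP quantified by ADP-Glo.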

[18] = Quantitative high throughput screen for delayed death inhibitors of the malarial parasite plastid, 96 hour incubation (AID 488745); conditions: Plasmodium falciparum growth; series mostly up to 28.7 µM; further: nearly all actives have a fitted effect of over 70% in size; further: potency means the concentration at half of the fitted maximal effect
How it was run: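 P. falciparum carrying an integrated firefly luciferase reporter, grown in erythrocytes (2% hematocrit, 0.1% parasitemia final) in RPMI 1640/0.5% Albumax, was exposed to compound for 96 h (two generations) at 37 C, 5% CO2. Luminescence decrease indicated growth inhibition.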

[19] = Nrf2 qHTS screen for inhibitors: Validation (AID 493153; active means well fitted inhibition curve with a large enough effect in the main read-out, with a control signal flat, not every such curve was filed as active); conditions: A549 ARE-Fluc reporter, 18-24 h; Potency: luciferase luminescence; viability change: measured here: cytotoxicity max response; luciferase luminescence, at 46.1 µM (top of the series)
How it was run: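 A549 cells carrying an ARE-driven firefly luciferase reporter, in 5% FBS OPTI-MEM, were treated with compounds in concentration-response for 18-24 h at 37°C. Viability was read by CellTiter-Fluor fluorescence, then Nrf2 activity by luciferase luminescence.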

Structure (SMILES) | outcome [1] | Potency [2] | outcome [3] | Potency [4] | Potency [5] | Potency [6] | Potency [7] | outcome [8] | outcome [9] | outcome [10] | Potency [11] | Potency [12] | Potency [13] | Potency [14] | activation [15] | outcome [16] | Potency [17] | Potency [18] | Potency [19] | viability change [19]
C=C(C)[C@H]1Cc2c(ccc3c2O[C@@H]2COc4cc(OC)c(OC)cc4[C@@H]2C3=O)O1 | inactive | inactive | inactive | inactive | inactive | inactive | 35.5 µM (active) | inactive | inactive | inactive | inactive | inactive | inactive | inactive | 1.25% (inactive) | inactive |  |  |  | 
CNCC(O)c1ccc(O)cc1 (stereo not drawn) | inactive | inactive | inactive |  | inactive | inactive | inactive | inactive | inactive | inactive | inactive | inactive | inactive | inactive | 1.12% (inactive) | inactive | inactive | inactive | inactive | -6.1%
COC[C@H]1OC(=O)c2coc3c2[C@@]1(C)C1=C(C3=O)C2CCC(=O)[C@@]2(C)C[C@H]1OC(C)=O (stereo partly drawn) | inactive |  | inactive | 11.9 µM (active) | inactive | inactive | inactive | inactive | inactive | inactive | inactive | inactive | inactive | inactive | 0.25% (inactive) |  | inactive | 8.28 µM (active) |  | 
Fc1ccc(C(OCCN2CCN(CCCc3ccccc3)CC2)c2ccc(F)cc2)cc1 | inactive |  | inactive | inactive | inactive | 15.8 µM (active) | 39.8 µM (active) | inactive | inactive | inactive | inactive | inactive | inactive | inactive | -5.62% (inactive) | inactive | inactive | inactive |  | 
CCC1(C2=NCCN2)Cc2ccccc2O1 (stereo not drawn) | inactive | inactive | inactive | inactive | inactive | inactive | inactive | inactive | inactive | inactive | inactive | 2.31 µM (active) | inactive | inactive | 0.812% (inactive) | inactive | inactive | inactive | inactive | 1.87%
